Source: PubChem BioAssay
The list is not random: actives were taken first. Their share in the collection is about 0.58%.
Mtb BioA inh: M. tuberculosis BioA enzyme inhibitors, primary screen, biochemical, plate reader, single point, HTS | 7,8-diaminopelargonic acid synthase BioA (Mycobacterium tuberculosis) | purified M. tuberculosis BioA enzyme | inhibition, % at 9.99 µM | 360,000 compounds, 0.096% hits | AID 602481, 2012; in the data active = inhibition above about 40%
TcdB GH inh: TcdB glycohydrolase inhibitors, primary screen, biochemical, single point, plate reader; Toxin B (Clostridioides difficile), P18177; TcdB glycohydrolase enzymatic assay; inhibition, % at 9.99 µM; 350,000 compounds, 0.24% hits; AID 652162, 2013; in the data active = inhibition above about 10%
Target sequence (P18177 whole entry, looked up): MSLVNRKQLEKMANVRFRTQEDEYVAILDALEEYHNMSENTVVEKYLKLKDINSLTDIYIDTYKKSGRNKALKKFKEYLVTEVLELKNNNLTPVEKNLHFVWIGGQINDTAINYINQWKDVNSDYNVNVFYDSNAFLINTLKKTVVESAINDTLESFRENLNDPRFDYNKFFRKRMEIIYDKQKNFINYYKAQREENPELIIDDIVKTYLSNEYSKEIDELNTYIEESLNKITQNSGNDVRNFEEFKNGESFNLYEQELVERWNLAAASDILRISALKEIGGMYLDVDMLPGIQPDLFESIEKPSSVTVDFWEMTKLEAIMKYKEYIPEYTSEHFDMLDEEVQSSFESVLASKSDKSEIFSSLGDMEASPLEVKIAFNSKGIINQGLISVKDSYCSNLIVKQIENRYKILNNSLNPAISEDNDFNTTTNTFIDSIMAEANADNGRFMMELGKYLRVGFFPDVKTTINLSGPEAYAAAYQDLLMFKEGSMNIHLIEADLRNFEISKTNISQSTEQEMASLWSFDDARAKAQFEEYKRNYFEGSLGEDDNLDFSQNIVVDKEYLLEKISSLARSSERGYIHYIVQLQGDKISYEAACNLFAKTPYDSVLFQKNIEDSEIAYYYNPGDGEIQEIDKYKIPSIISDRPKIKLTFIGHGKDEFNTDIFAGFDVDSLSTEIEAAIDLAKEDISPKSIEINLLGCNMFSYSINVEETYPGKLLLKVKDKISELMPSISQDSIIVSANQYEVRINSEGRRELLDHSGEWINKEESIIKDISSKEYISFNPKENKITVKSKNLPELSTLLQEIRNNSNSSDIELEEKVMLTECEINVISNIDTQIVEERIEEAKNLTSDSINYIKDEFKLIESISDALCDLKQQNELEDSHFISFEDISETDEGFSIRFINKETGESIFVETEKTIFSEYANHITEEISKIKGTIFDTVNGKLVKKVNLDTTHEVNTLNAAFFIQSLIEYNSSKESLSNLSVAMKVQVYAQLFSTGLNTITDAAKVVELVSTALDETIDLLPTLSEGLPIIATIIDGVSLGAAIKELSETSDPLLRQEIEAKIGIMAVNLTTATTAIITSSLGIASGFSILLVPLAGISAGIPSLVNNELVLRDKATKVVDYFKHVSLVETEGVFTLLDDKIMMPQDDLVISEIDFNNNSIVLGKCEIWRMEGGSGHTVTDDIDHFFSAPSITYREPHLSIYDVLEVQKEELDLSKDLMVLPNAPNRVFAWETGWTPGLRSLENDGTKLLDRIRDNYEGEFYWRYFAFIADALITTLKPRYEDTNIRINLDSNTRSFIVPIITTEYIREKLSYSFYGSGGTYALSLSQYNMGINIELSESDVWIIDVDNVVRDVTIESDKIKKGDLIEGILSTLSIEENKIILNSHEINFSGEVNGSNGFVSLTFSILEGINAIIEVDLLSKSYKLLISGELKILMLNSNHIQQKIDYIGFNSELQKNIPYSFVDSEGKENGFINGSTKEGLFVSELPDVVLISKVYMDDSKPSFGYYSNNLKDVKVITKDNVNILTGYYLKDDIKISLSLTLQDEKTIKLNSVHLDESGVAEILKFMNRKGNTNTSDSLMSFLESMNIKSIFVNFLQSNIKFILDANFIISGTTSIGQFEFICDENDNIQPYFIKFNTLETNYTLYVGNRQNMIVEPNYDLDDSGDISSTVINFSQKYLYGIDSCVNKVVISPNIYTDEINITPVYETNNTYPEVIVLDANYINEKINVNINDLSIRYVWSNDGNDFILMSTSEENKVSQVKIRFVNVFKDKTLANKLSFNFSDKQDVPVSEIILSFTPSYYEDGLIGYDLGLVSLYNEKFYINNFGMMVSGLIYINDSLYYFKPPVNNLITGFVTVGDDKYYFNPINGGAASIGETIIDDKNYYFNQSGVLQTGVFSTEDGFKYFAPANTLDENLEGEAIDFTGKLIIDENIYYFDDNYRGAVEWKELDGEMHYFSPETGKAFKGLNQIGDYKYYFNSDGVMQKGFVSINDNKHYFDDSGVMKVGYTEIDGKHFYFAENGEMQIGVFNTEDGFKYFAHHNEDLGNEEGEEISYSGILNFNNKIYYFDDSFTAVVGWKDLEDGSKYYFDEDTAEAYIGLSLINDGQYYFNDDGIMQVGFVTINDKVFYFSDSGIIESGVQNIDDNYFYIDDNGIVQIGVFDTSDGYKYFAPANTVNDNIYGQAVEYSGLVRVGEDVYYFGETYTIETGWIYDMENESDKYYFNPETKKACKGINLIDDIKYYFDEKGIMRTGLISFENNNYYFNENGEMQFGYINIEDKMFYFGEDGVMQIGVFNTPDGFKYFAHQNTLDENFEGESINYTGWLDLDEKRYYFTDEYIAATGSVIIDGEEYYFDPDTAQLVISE
Yp Topo-I inh: Yersinia pestis topoisomerase I inhibitors, primary screen, biochemical, cleavage product accumulation, plate reader, single point. activity, % at 10 µM. DNA topoisomerase I (Yersinia pestis CO92). Y. pestis Topo-I cleavage product accumulation. 360,000 compounds, 0.064% hits; in the data active = activity above about 50%, passing the limit was not always enough
BH1578 lux ind: inducers of Vibrio cholerae quorum light production without autoinducers, primary screen, BH1578 luxS cqsA deficient, single point; V. cholerae BH1578 lux reporter, luminescence, 6 h; activation, % at 18.7 µM; 350,000 compounds, 0.16% hits; AID 588436, 2011; in the data active = activation mostly above about 9.7%, no sharp cut-off
FadD28 FP inh: inhibitors of FadD28 bisubstrate probe binding, primary screen, biochemical, fluorescence polarization, single point; inhibition, % at 12.5 µM; Mycobacterium tuberculosis FadD28 fatty-acid-AMP ligase; 360,000 compounds, 0.22% hits; AID 588549, 2011; in the data active = inhibition above about 8.5%, passing the limit was not always enough
A number is an active result; n = inactive; x = not tested or not shown; + = active, no number.

SMILES	Mtb BioA inh	TcdB GH inh	Yp Topo-I inh	BH1578 lux ind	FadD28 FP inh
Brc1ccc(N/N=C(/N=Nc2nn[nH]n2)c2ccccc2)cc1	x	n	n	n	13
CCC(=O)c1cn(CC(=O)Nc2cccc(C)c2C)c2ccccc12	n	14	n	n	n
O=C(C[C@@H]1C=C[C@@H](NS(=O)(=O)c2ccccc2)[C@H](CO)O1)NCc1ccncn1	n	n	x	x	x
COc1ccc(OCc2nnc3n2N=C(c2ccc(C)cc2)CS3)cc1	n	n	n	+	n
O=C(COC(=O)/C=C/c1ccco1)NCc1ccccc1	x	n	n	n	n
Cn1c(-c2ccc(F)c(F)c2)cc2onc(-c3ccccc3)c2c1=O	n	10.1	n	n	n
COc1ccc(CC(=O)Nc2nnc(SCc3ccccc3)s2)cc1S(=O)(=O)N1CCOCC1	n	x	n	n	13
Cc1cc(C2C(C#N)=C(N)OC3=C2C(=O)CCC3)c(C)s1 (stereo not given)	n	x	n	n	n
COc1ccc(S(=O)(=O)N2CCC[C@H]2C(=O)N2CCC[C@H]2C(=O)NCc2ccccc2)cc1C	x	n	x	x	x
O=C1C2ON(c3ccccc3)C(c3ccccn3)C2C(=O)N1c1ccc(Br)cc1 (stereo not given)	n	n	n	x	13
CO[C@@H]1CN(C)C(=O)c2ccc(NC(=O)Nc3ccccc3)cc2OC[C@@H](C)N(CC2CC2)C[C@@H]1C	n	n	x	x	x
Cn1cnnc1SCC(=O)c1cc2ccccc2o1	x	n	n	n	n
CO[C@@H]1CN(C)C(=O)c2cc(NS(=O)(=O)c3ccc(C)cc3)ccc2OC[C@@H](C)NC[C@@H]1C	n	n	x	x	x
Cc1cccc(-c2n[nH]c(=S)n2/N=C/C=C/c2ccco2)c1	n	10	n	n	n
O=C(C[C@H]1C[C@@H]2c3cc(NC(=O)Nc4ccc(C(F)(F)F)cc4)ccc3O[C@@H]2[C@@H](CO)O1)NCc1ccc2c(c1)OCO2	n	n	x	x	x
CCCNC(=O)C1CC(=O)N(c2ccc(OCC)cc2)C1 (stereo not given)	n	11	n	n	n
Cc1cc(C)nc(SCC(=O)c2ccc(O)c(O)c2)n1	n	11	n	n	n
Clc1ccc(COC(Cn2ccnc2)c2ccc(Cl)cc2Cl)cc1 (stereo not given)	n	n	62	n	n
CC(/C=N/n1c(-c2ccc(C)cc2)n[nH]c1=S)=C\c1ccco1	x	x	n	n	n
COc1cc(/C=C2\SC(=S)N(NC(=O)c3ccc(O)c(OC)c3)C2=O)ccc1O	n	n	n	n	16
CCCCOc1ccc(NC(=O)c2cnc(C)cn2)cc1	n	x	n	17.5	n
Cc1cc(C(=O)NNC(=O)c2ccc(Cl)cc2)c2ccccc2n1	n	n	n	24.6	n
Cc1cscc1-c1nc(NCC2CC2)nc2ccsc12	n	10.6	n	n	n
C[C@@H]1CN([C@@H](C)CO)C(=O)Cc2cc(N(C)C)ccc2O[C@H]1CN(C)C(=O)Nc1ccc2c(c1)OCO2	n	n	x	x	x
CCOc1ccc(N2CC(C(=O)NC(C)C)CC2=O)cc1 (stereo not given)	n	x	n	n	n
SMILES	Mtb BioA inh	TcdB GH inh	Yp Topo-I inh	BH1578 lux ind	FadD28 FP inh
COCC(=O)Nc1ccc2c(c1)C(=O)N(C)C[C@H](OC)[C@@H](C)CN(Cc1cc(F)ccc1F)[C@H](C)CO2	n	n	x	x	x
COCCCNc1nc(=S)[nH]c2cc(OC)c(OC)cc12	n	x	n	n	n
CC(C)CN1CCN(CC#Cc2ccccc2)CC1CCO (stereo not given)	x	10.1	n	n	n
CC(C)CC#Cc1cnc2c(c1)C(=O)N([C@@H](C)CO)C[C@@H](C)[C@@H](CN(C)Cc1ccc3c(c1)OCO3)O2	n	n	x	x	x
O=c1cc(NCc2ccccc2)c2ccccc2o1	n	x	n	n	n
COc1cc2[nH]c(=S)n(NC(=O)c3ccccc3)c(=O)c2cc1OC	n	x	n	+	n
CO[C@H]1CN(C)C(=O)c2cc(NC(C)=O)ccc2OC[C@@H](C)N(CC2CCCCC2)C[C@H]1C	n	x	x	x	x
COc1cc2ccccc2cc1C(=O)N/N=C/c1cccs1	n	13	n	n	n
O=C(C[C@@H]1C=C[C@@H](NC(=O)CN2CCOCC2)[C@H](CO)O1)NC1CCC1	n	n	x	x	x
O=C(Nc1ccc2c(c1)OCO2)c1cc2nc(C3CC3)cc(C(F)(F)F)n2n1	n	n	n	n	n
CC1=C(C#N)c2nc(N)c(C#N)c(C)c2/C1=C\c1ccc(OCC(=O)O)c(Cl)c1	x	n	n	n	14
